Measured values reported in PubChem BioAssay (EPA / NIEHS).
Results filed as inconclusive are left out. Activity calls are given as the source filed them. The calls were made as follows: active = hit-call score of the fitted dose curve at least 0.9, where 1 is the maximum; inconclusive = response in the unintended direction; inactive = score below 0.9.

These molecules were tested against Cellular tumor antigen p53 (Homo sapiens) (UniProt P04637) (assay: TOX21_p53_BLA_p4_ratio: Tox21 HCT-116 p53 Agonism Beta-lactamase Assay, Ratio, Phase 4 (AID 2283601)).
Sequence of Cellular tumor antigen p53 (Homo sapiens) (P04637 whole entry, looked up): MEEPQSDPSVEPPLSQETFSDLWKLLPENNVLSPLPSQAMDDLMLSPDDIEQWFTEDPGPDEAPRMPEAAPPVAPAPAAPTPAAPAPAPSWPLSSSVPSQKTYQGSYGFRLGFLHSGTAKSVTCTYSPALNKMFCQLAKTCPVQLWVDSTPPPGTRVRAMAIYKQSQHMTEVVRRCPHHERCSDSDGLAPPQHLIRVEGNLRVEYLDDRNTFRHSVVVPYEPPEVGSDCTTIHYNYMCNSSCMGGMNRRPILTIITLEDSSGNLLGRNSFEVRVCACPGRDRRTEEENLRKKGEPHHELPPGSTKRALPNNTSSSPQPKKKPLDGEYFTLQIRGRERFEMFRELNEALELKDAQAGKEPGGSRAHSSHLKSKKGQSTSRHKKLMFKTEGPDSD
Outline: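 HCT116 cells carrying an inducible beta-lactamase reporter were plated at 4000 cells/well, rested 5 h, then exposed to compounds in DMSO (217-fold dilution) for 16 h at 37C. CCF4-AM substrate was loaded 2 h at room temperature; 460/530 nm emission ratio scored gain-of-signal versus DMSO.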
With `C[N+](C)(C)CC[N+]1(C)Cc2c(Cl)c(Cl)c(Cl)c(Cl)c2C1` the outcome was “inactive”.
With `BrCCCCCBr` the outcome was “inactive”.
With `CCOC(=O)C1=C[C@@H](OC(CC)CC)[C@H](NC(C)=O)[C@@H](N)C1` the outcome was “inactive”.
In the case of `O=C(O)C(=O)Cc1ccccc1`, the outcome is reported as “inactive”.
`Cc1ncc(CO)c(C=O)c1O` was tested, and the outcome was “inactive”.
For `O=C(O)c1c(Cl)cccc1Cl`, the outcome was “inactive”.
With `O=C(CCc1ccc(O)cc1)c1c(O)cc(O)cc1O` the outcome was “inactive”.
With `Nc1ncnc2c1ncn2[C@H]1CC[C@@H](CO)O1` the outcome was “inactive”.
In the case of `CCC(C)SSC(C)CC` (configuration not stated), the outcome is reported as “inactive”.
With `Cc1nc2n(c(=O)c1CCN1CCC(c3noc4cc(F)ccc34)CC1)CCC[C@H]2O` the outcome was “inactive”.
For `C[N+]1(CCCCC[N+]2(C)CCCC2)CCCC1`, the outcome was “inactive”.
In the case of `Nc1cc(Cl)c(NC2=NCCN2)c(Cl)c1`, the outcome is reported as “inactive”.
